Measurements reported in PubChem BioAssay AID1946 (Johns Hopkins Ion Channel Center, 2009).
The whole screen tested about 2,400 compounds, of which about 180 (7.5%) were called active. The entries come from a sample that favours actives as a whole. A number with no mark means an inactive call.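 How the source made its calls: active means readout below zero, meaning a drop past 3 SD under the dofetilide-free negative control mean; inactive means the rest.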

These molecules were tested against Potassium voltage-gated channel subfamily KQT member 2 (Rattus norvegicus) (UniProt O88943) (assay: rat KCNQ2 channel inhibition by compounds alone, confirmation, counter-screen for hERG block protector project, cell-based, CHO, FluxOR thallium flux (AID 1946)). Settings: CHO-KCNQ2 cells, FluxOR thallium flux fluorescence; at 10 µM; stronger effect = lower value; zero marks the 3-SD hit cutoff.
Potassium voltage-gated channel subfamily KQT member 2 (Rattus norvegicus), sequence (O88943 whole entry, looked up): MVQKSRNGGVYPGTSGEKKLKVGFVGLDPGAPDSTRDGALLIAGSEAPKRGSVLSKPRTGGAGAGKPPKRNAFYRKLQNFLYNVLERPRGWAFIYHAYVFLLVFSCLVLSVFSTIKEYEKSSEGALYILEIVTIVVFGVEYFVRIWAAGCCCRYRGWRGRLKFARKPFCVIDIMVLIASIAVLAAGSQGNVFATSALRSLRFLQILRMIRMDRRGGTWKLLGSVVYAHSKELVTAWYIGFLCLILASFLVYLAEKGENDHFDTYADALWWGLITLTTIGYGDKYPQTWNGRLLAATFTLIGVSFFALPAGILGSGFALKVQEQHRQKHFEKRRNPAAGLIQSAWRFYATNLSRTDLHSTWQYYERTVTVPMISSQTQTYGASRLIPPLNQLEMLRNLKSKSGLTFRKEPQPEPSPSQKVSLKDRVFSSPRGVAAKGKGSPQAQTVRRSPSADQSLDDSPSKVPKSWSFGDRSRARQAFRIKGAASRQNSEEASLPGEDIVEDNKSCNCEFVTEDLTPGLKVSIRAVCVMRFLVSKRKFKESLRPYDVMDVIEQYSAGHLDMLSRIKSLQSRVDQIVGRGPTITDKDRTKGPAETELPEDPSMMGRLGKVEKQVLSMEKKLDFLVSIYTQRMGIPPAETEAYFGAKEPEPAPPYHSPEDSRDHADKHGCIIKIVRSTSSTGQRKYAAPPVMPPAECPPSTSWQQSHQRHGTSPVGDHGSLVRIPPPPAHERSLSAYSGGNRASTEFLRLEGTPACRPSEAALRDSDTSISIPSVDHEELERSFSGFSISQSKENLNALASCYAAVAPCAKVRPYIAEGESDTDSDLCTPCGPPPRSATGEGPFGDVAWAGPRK

SMILES | activity change vs negative control
N#C/C(=N/Nc1ccc([N+](=O)[O-])cc1)C(=N)N1CCCCC1 | 17%
S=c1nc[nH]c2c1sc1nc(N3CCOCC3)c3c(c12)CCCC3 | 74.9%
COc1cccc(OCC(=O)NNC(=O)C(=O)Nc2ccc(OC)cc2OC)c1 | 43.2%
O=C(COc1ccccc1)Nc1ccc(S(=O)(=O)Nc2ccccn2)cc1 | 0.2%
O=C(CCCc1c[nH]c2ccccc12)Nc1ccc(S(=O)(=O)Nc2ncccn2)cc1 | -0.6% (active)
Cc1ccc(NC(=O)CSc2nnc(C3CC3)n2CC2CCCO2)c(C)c1 (configuration not stated) | -4.1% (active)
COC(=O)Oc1ccc(/C=C/C(=O)OC(C)C)cc1OC(=O)OC | 24.5%
COc1cccc2sc(Nc3nc(-c4ccccn4)cs3)nc12 | 34.8%
Cc1cccc(/C=N/NC(=O)c2cc(Br)ccc2O)n1 | 23.8%
Cn1c(O)c(N=NC(=S)Nc2ccccc2F)c2cc(S(=O)(=O)N3CCOCC3)ccc21 | 4%
CCN(CC)CCCNC(=O)c1cn(-c2cccc(OC)c2)c(=O)c2ccccc12 | -4% (active)
COC(=O)c1ccc(NC(=O)COC(=O)C2CC(=O)N(Cc3ccccc3)C2)cc1 (configuration not stated) | -5.2% (active)
O=C(COc1ccc(C(=O)c2ccccc2)cc1)Nc1cccnc1 | -20.5% (active)
O=C(Nc1cccc2[nH]ncc12)c1ccc(F)cc1 | -2.9% (active)
Cn1ncc2c(NNC(=O)Cc3ccccc3)ncnc21 | 15.1%
O=C(COC(=O)C1CCC(=O)N1)Nc1cc(Cl)ccc1Cl (configuration not stated) | 4.6%
O=C(NC(=S)NCCc1ccccc1)c1cccc(Cl)c1 | 5.4%
COc1ccc(C(=O)Nc2ccccc2C(=O)O)cc1Cl | 19.2%
COc1cc(NC(=O)c2ccccc2)c(OC)cc1NC(=O)Cc1ccc(Br)cc1 | 26.8%
O=c1c(-c2ccccc2)nc(-c2ccccc2)cn1O | 88.1%
C=CCn1c(=S)[nH]c2ccc(Br)cc2c1=O | 40.2%

SMILES | activity change vs negative control
O=C(c1ccc(Cl)c(S(=O)(=O)N2CCCC2)c1)N1CCN(c2ccccc2F)CC1 | 14.8%
Cc1csc(NC(=S)NC(=O)c2ccccc2)n1 | 36.6%
Cc1cc(C)n(-c2nc(NCCCN(C)C)c3c4c(sc3n2)CCCC4)n1 | -1.4% (active)
COc1ccc(C(=O)NNC(=O)CSc2nnc(COc3ccccc3)n2C)cc1 | 6%
COc1ccc(N2CC(C(=O)OCC(=O)Nc3ccccc3C)CC2=O)cc1 (configuration not stated) | 9%
C=CCn1c(SCc2ccc(C(=O)O)cc2)nc2sc(C)c(C)c2c1=O | 68%
CSc1ccc(S(=O)(=O)N2CCC(C(=O)Nc3ccccc3C(F)(F)F)CC2)cc1 | -0.2% (active)
O=C(CSc1cn(CC(=O)N2CCCC2)c2ccccc12)NCC1CCCO1 (configuration not stated) | -4.5% (active)
CCCCNC(=S)NNC(=O)c1ccc2c(c1)OCO2 | -2.9% (active)
COC(=O)c1ccc(NC(=S)NC(=O)c2cc(-c3ccccc3)nc3ccccc23)cc1 | 28.9%
CN(CC(=O)Nc1ccc(Cl)cc1)C(=O)c1cccc(S(=O)(=O)NCc2ccccc2)c1 | -2.7% (active)
O=C(CN1C(=O)COc2ccccc21)NCCCN1CCOCC1 | 6.2%
O=C(COc1ccc(Br)cc1Cl)NC(=S)N1CCc2ccccc21 | 9.4%
CCCN(C(=O)c1ccco1)c1nnc(-c2ccncc2)s1 | 7.1%
CC(C)COn1c(=S)[nH]c2ccccc2c1=O | 34.7%
CCOC(=O)C(=CNc1cc(C)ccn1)C(=O)OCC | 18.2%
Cc1ccc(C(=O)NC(=S)N(C)C2CCCCC2)cc1 | 27.3%
Cc1csc(NC(=O)c2cc3c(s2)CCCC3)n1 | 49.2%
O=C(NN1C(=O)C2C(c3ccccc3)C=CC(c3ccccc3)C2C1=O)c1ccncc1 (configuration not stated) | -13% (active)
Cc1nn(C)c(C(=O)NC(=S)Nc2ccccc2Br)c1Cl | 41.3%
COc1ccc(CCNC(=O)c2ccc3c(c2)OCO3)cc1 | 5%

SMILES | activity change vs negative control
CCOc1ccc(/C=C2/SC(=O)NC2=S)cc1 | 111%
Cc1ccc(-n2ncc3c(SCC(=O)NNC(=O)c4ccco4)ncnc32)cc1 | 35.7%
CCN(CC)c1ccc(/C=c2\sc3nnc(-c4ccccc4Cl)n3c2=O)cc1 | -3.9% (active)
CC(C)(C)NC(=O)C(=O)NNC(=O)c1cccc(Br)c1 | 40%
O=C(NC(=S)N1CCc2ccccc21)c1ccccc1Br | 126%
COc1cccc(C(=O)NNC(=O)C(=O)Nc2cccc3ccccc23)c1 | 91%
COc1cc(OC)cc(C(=O)OCC(=O)N(C)c2ccccc2)c1 | -0.3% (active)
Cc1ccc(C(=O)N2CCN(c3ccccc3)CC2)cc1S(=O)(=O)N1CCCC1 | 29.7%
O=C(CCN1C(=O)/C(=C/c2cccs2)SC1=S)Nc1cccc(C(=O)O)c1 | 5.2%
CC(=O)c1c(NC(=O)c2ccccc2)[nH]c(-c2ccccc2)nc1=S | 30.6%
CC(=O)c1c(N)[nH]c(-c2ccccc2)nc1=S | 22.9%
CCOC(=O)c1sc(NC(=S)NC(=O)c2ccccc2)nc1C | 20.3%
CCOC(=O)C(=CNc1ccc(N2CCOCC2)cc1)C(=O)OCC | 29.7%
CC1=NN(C(=O)c2ccc(Cl)cc2)C(O)(c2ccccc2)C1 (configuration not stated) | 16%
CC(/C=C1\SC(=S)N(NS(=O)(=O)c2ccccc2)C1=O)=C\c1ccccc1 | 47.5%
O=C(O)c1ccc(S(=O)(=O)/N=C2\C=C(Nc3ccccc3F)C(=O)c3ccccc32)cc1 | 31.7%
O=S(=O)(NC(=S)NC1CCCCC1)c1ccc(Cl)cc1 | 34.4%
C/C(=C/CCC(C)C1CCC2(C)C3CCC4C(C)(C)C(=O)CCC4(C)C3=CCC12C)C(=O)O (configuration not stated) | 4.1%
O=[N+]([O-])c1ccc(-c2ccc(/C=N/n3cnnc3)o2)c(Br)c1 | 3.2%
CCOc1cc(N2CCOCC2)c(OCC)cc1NC(=O)CCC1CCCC1 | 104%
